# Laboratory results taken from the supplement of paper PMC8975748.
# Structures can show the parent of a compound that is named as a salt. ± gives the standard deviation of the averaged measurements.
# Experiments:
# [1] = tested on: Saccharomyces cerevisiae BY4741 SeMeCo community; experiment: mean cell size (pixel area) (pixels); higher = larger cells; conditions: 10 µM; 24 h; SM minimal medium
# Method in brief: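 Mean cell pixel area per well was measured in a four-plasmid fluorescent community of Saccharomyces cerevisiae BY4741, where every plasmid complements one auxotrophy and carries a fluorescent marker. Cells from an overnight preculture at OD600 = 1.0 were diluted to OD600 = 0.3 and dispensed at 70 µl into 384-well plates acoustically predosed with drug to a final 10 µM in SM medium. Incubation lasted 24 h, followed by paraformaldehyde fixation, automated confocal imaging and analysis in Harmony. Reported figures are averaged over 3 replicates. Same SeMeCo high-content imaging drug screen: Selleck FDA-approved drugs at 10 µM, 24 h in SM medium, 384-well plates, 3 replicates.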
# [2] = tested on: Saccharomyces cerevisiae BY4741 SeMeCo community; experiment: z-score of prototroph abundance vs DMSO median; higher = larger share of this subpopulation than in DMSO controls; conditions: 10 µM; 24 h; SM minimal medium; subpopulation (auxotrophy): Prototroph
# Method in brief: (§1)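 Cells of a Saccharomyces cerevisiae BY4741 community, carrying four plasmids that each restored one auxotrophy and encoded a distinct fluorescent protein, were pre-grown overnight to OD600 1.0 and diluted to 0.3. A 70 µl volume was added to 384-well plates acoustically predosed with library drugs (10 µM final) and grown 24 h in minimal SM medium. After paraformaldehyde fixation, automated confocal microscopy was used, with single-auxotroph fluorescent strains for thresholds and autofluorescence correction. The abundance of each subpopulation was scored as a z-score against the vehicle-well median.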
# [3] = tested on: Saccharomyces cerevisiae BY4741 SeMeCo community; experiment: z-score of subpopulation abundance vs DMSO median, subpopulation auxotrophic for M; higher = larger share of this subpopulation than in DMSO controls; conditions: 10 µM; 24 h; SM minimal medium; subpopulation (auxotrophy): M
# Method in brief: as §1
# [4] = tested on: Saccharomyces cerevisiae BY4741 SeMeCo community; experiment: z-score of subpopulation abundance vs DMSO median, subpopulation auxotrophic for L; higher = larger share of this subpopulation than in DMSO controls; conditions: 10 µM; 24 h; SM minimal medium; subpopulation (auxotrophy): L
# Method in brief: as §1
# [5] = tested on: Saccharomyces cerevisiae BY4741 SeMeCo community; experiment: z-score of subpopulation abundance vs DMSO median, subpopulation auxotrophic for U; higher = larger share of this subpopulation than in DMSO controls; conditions: 10 µM; 24 h; SM minimal medium; subpopulation (auxotrophy): U
# Method in brief: as §1
# [6] = tested on: Saccharomyces cerevisiae BY4741 SeMeCo community; experiment: z-score of subpopulation abundance vs DMSO median, subpopulation auxotrophic for H; higher = larger share of this subpopulation than in DMSO controls; conditions: 10 µM; 24 h; SM minimal medium; subpopulation (auxotrophy): H
# Method in brief: as §1
# [7] = tested on: Saccharomyces cerevisiae BY4741 SeMeCo community; experiment: z-score of subpopulation abundance vs DMSO median, subpopulation auxotrophic for LU; higher = larger share of this subpopulation than in DMSO controls; conditions: 10 µM; 24 h; SM minimal medium; subpopulation (auxotrophy): LU
# Method in brief: as §1
# [8] = tested on: Saccharomyces cerevisiae BY4741 SeMeCo community; experiment: z-score of subpopulation abundance vs DMSO median, subpopulation auxotrophic for LM; higher = larger share of this subpopulation than in DMSO controls; conditions: 10 µM; 24 h; SM minimal medium; subpopulation (auxotrophy): LM
# Method in brief: as §1
# [9] = tested on: Saccharomyces cerevisiae BY4741 SeMeCo community; experiment: z-score of subpopulation abundance vs DMSO median, subpopulation auxotrophic for HU; higher = larger share of this subpopulation than in DMSO controls; conditions: 10 µM; 24 h; SM minimal medium; subpopulation (auxotrophy): HU
# Method in brief: as §1
# [10] = tested on: Saccharomyces cerevisiae BY4741 SeMeCo community; experiment: z-score of subpopulation abundance vs DMSO median, subpopulation auxotrophic for UM; higher = larger share of this subpopulation than in DMSO controls; conditions: 10 µM; 24 h; SM minimal medium; subpopulation (auxotrophy): UM
# Method in brief: as §1
# [11] = tested on: Saccharomyces cerevisiae BY4741 SeMeCo community; experiment: z-score of subpopulation abundance vs DMSO median, subpopulation auxotrophic for HL; higher = larger share of this subpopulation than in DMSO controls; conditions: 10 µM; 24 h; SM minimal medium; subpopulation (auxotrophy): HL
# Method in brief: as §1
# [12] = tested on: Saccharomyces cerevisiae BY4741 SeMeCo community; experiment: z-score of subpopulation abundance vs DMSO median, subpopulation auxotrophic for HLM; higher = larger share of this subpopulation than in DMSO controls; conditions: 10 µM; 24 h; SM minimal medium; subpopulation (auxotrophy): HLM
# Method in brief: as §1
# [13] = tested on: Saccharomyces cerevisiae BY4741 SeMeCo community; experiment: z-score of subpopulation abundance vs DMSO median, subpopulation auxotrophic for LUM; higher = larger share of this subpopulation than in DMSO controls; conditions: 10 µM; 24 h; SM minimal medium; subpopulation (auxotrophy): LUM
# Method in brief: as §1
# [14] = tested on: Saccharomyces cerevisiae BY4741 SeMeCo community; experiment: z-score of subpopulation abundance vs DMSO median, subpopulation auxotrophic for HLUM; higher = larger share of this subpopulation than in DMSO controls; conditions: 10 µM; 24 h; SM minimal medium; subpopulation (auxotrophy): HLUM
# Method in brief: as §1
# [15] = tested on: Saccharomyces cerevisiae BY4741 SeMeCo community; experiment: z-score of subpopulation abundance vs DMSO median, subpopulation auxotrophic for HM; higher = larger share of this subpopulation than in DMSO controls; conditions: 10 µM; 24 h; SM minimal medium; subpopulation (auxotrophy): HM
# Method in brief: as §1
# [16] = tested on: Saccharomyces cerevisiae BY4741 SeMeCo community; experiment: z-score of subpopulation abundance vs DMSO median, subpopulation auxotrophic for HUM; higher = larger share of this subpopulation than in DMSO controls; conditions: 10 µM; 24 h; SM minimal medium; subpopulation (auxotrophy): HUM
# Method in brief: as §1
SMILES,mean cell size [1],z-score of prototroph abundance [2],z-score of subpopulation abundance [3],z-score of subpopulation abundance [4],z-score of subpopulation abundance [5],z-score of subpopulation abundance [6],z-score of subpopulation abundance [7],z-score of subpopulation abundance [8],z-score of subpopulation abundance [9],z-score of subpopulation abundance [10],z-score of subpopulation abundance [11],z-score of subpopulation abundance [12],z-score of subpopulation abundance [13],z-score of subpopulation abundance [14],z-score of subpopulation abundance [15],z-score of subpopulation abundance [16]
N#Cc1ccc2[nH]cc(CCCCN3CCN(c4ccc5oc(C(N)=O)cc5c4)CC3)c2c1 [Vilazodone],12.2 ± 0.28,0.6,0.28,0.06,-0.66,0,-0.57,0.35,-0.93,-0.2,-0.17,0.08,0.72,0.53,,
CN(C)CCC=C1c2ccccc2C=Cc2ccccc21 [Cyclobenzaprine HCl],12.59 ± 0.046,-0.37,0,-0.14,1.16,-0.68,-0.04,0.01,0.59,,-0.13,,-0.09,0.14,-0.88,-0.09
NC(=O)c1cnccn1 [Pyrazinamide],,-0.04,0.41,-1.21,,-0.45,0.31,-0.13,-0.29,1.23,,-0.57,-0.08,-0.48,-0.55,0.08
O=C(O)CCC(=O)Nc1ccc(S(=O)(=O)Nc2nccs2)cc1 [Succinylsulfathiazole],12.52 ± 0.1,0.73,-0.13,,0.33,,-0.4,-0.35,,,,-1.01,-0.95,-0.62,-0.78,-0.33
CCOc1cc(N)c([N+](=O)[O-])cc1C(=O)NC1CCN(CC2CC=CCC2)CC1 (stereo not given) [Cinitapride Hydrogen Tartrate],12.3 ± 0.2,,0.87,,1.07,-0.46,0.88,0.4,0.74,1.35,-0.01,-0.29,0.94,0.5,0.24,1.26
CCS(=O)(=O)CCn1c([N+](=O)[O-])cnc1C [Tinidazole],,0.58,-0.75,0.1,0.56,-1.03,0.29,0.29,-0.4,-0.43,-0.55,,-0.2,-0.4,-1.1,-0.47
CCC1=C(C)CN(C(=O)NCCc2ccc(S(=O)(=O)NC(=O)N[C@H]3CC[C@H](C)CC3)cc2)C1=O [Glimepiride],12.5 ± 0.2,-0.13,-0.24,0.24,-0.47,-0.23,,0.34,0.22,0.19,0.01,0.03,-0.01,0.7,0.24,0.42
